TGFb SMAD3 inh: TGF-b pathway inhibition. HepG2 CAGA-GFP TGF-b/SMAD3 reporter, GFP fluorescence, 18 h; TGF-beta stimulated, 500 pg/mL final. Potency, µM (titrated, usually from 46.1 µM), without a hit: top-dose activity, negative = inhibition, actives largely listed as inhibitors. 410,000 compounds, 1.2% hits. AID 588855; further: potency means the concentration at half of the fitted maximal effect; on the % scale 0 is the no-effect control and ±100 the full control effect; nearly all actives have a fitted effect of over 65% in size
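Per well, imaged GFP fluorescence of HEPG2 CAGA-GFP cells gives the signal; cells get compound, then TGF-beta (500 pg/mL final), 18 h at 37 degrees C; %Activity versus -TGF-beta and +DMSO controls.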
ATXN viability: cell viability loss in ATXN counter-screen. S2 cells (HEK-293 line with an ATXN2-luciferase reporter) viability, CellTiter-Fluor protease fluorescence, 24 h. 400,000 compounds, 0.49% hits. Potency, µM (highest dose often 56.7 µM), actives largely listed as cytotoxic. AID 651635; further: potency means the concentration at half of the fitted maximal effect; nearly all actives have a fitted effect of over 40% in size
uPA generation: blocks generation of uPA at the cell surface; cell surface uPA generation assay, qHTS; Potency, µM (titrated, usually from 38.3 µM), for inactives: top-dose activity change, negative = inhibition, most hits filed as inhibitors; 330,000 compounds, 0.31% hits; active means well fitted inhibition curve with a large enough effect; inconclusive means small, poorly fitted or top-dose-only effect; inactive means no such curve, though single readings can be large or run the other way; tested in mouse RAW 264.7 cells; further: potency means the concentration at half of the fitted maximal effect; on the % scale 0 is the no-effect control and ±100 the full control effect; nearly all actives have a fitted effect of over 55% in size
HepG2 tox: counter-screen for TGF-b inhibitors: cytotoxicity in HepG2 cells | HepG2 CAGA-GFP viability, ATP luminescence, 18 h | Potency, µM (series often up to 46.1 µM), for inactives: top-dose activity change, negative = cytotoxicity, actives largely listed as cytotoxic | 410,000 compounds, 0.76% hits | AID 588856; further: potency means the concentration at half of the fitted maximal effect
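HepG2 CAGA-GFP cells (1000/well, DMEM with 1% FBS) received compound, then TGF-beta at 500 pg/mL final, and were incubated 18 hours at 37 degrees C. Viability was read by CellTiter-Glo luminescence. Media-only wells were set as complete cell-killing and DMSO as no toxicity.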
Giardia killer: Giardia lamblia killing; 340,000 compounds, 0.15% hits; Giardia lamblia trophozoite viability; activity change, % at 7.66 µM, hits read low; in the data active means activity change below about -80%; inconclusive means between about -30% and that limit;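 further: parasites exposed to compound for two days anaerobically before the ATP read; on the % scale 0 is the no-effect control and ±100 the full control effect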
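Compounds were tested on trophozoites seeded at 100 cells/well and held 48 hrs at 37 deg C anaerobically. An ATP-based luminescent kit measured the remaining live cells.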
ATXN2 expr inh: reduces ATXN2 reporter expression in HEK-293 cells; HEK-293 ATXN2-luciferase reporter, luminescence, 24 h; Potency, µM (titrated, usually from 57 µM), for the others: at the top dose activity change, negative = inhibition, actives largely listed as inhibitors; 360,000 compounds, 0.72% hits; further: potency means the concentration at half of the fitted maximal effect; on the % scale 0 is the no-effect control and ±100 the full control effect; nearly all actives have a fitted effect of over 55% in size
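ATXN2-luciferase reporter cells (luciferase flanked by upstream and downstream ATXN2 gene portions) were treated 24 h at 37 °C with compounds at up to 57 uM. SteadyGlo luminescence gave expression; GF-AFC fluorescence gave viability.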
SK-N-SH 3D tox: reduced viability of SK-N-SH 3D spheroids, orthogonal test; shares compounds with ATXN2 expr inh; SK-N-SH 3D spheroid viability, PI/Hoechst imaging, 72 h; Potency, µM (titrated, usually from 30.7 µM), hits mostly inhibitors; 65 compounds, 70% hits
SJGBM2 3D viab: SJ-GBM2 spheroid viability loss, orthogonal 3D screen; shares compounds with ATXN2 expr inh; SJ-GBM2 3D spheroid viability, PI/Hoechst imaging, 72 h; Potency, µM (highest dose often 30.7 µM), most hits filed as inhibitors; 65 compounds, 80% hits
Daoy 3D tox: kills Daoy spheroids in orthogonal 3D test. 65 compounds, 50% hits. Potency, µM (top dose mostly 30.7 µM), usual class: inhibitors. shares compounds with ATXN2 expr inh. Daoy 3D spheroid viability, PI/Hoechst imaging, 72 h. AID 1347137
TC32 3D caspase: caspase activation in TC32 3D spheroids, orthogonal test. shares compounds with ATXN2 expr inh. TC32 3D spheroids, caspase-3/7 fluorescence imaging, 24 h. Potency, µM (series often up to 30.7 µM), hits mostly inhibitors. 65 compounds, 30% hits
TC32 3D tox: TC32 3D spheroid viability loss | shares compounds with ATXN2 expr inh | TC32 3D spheroid viability, PI/Hoechst imaging, 72 h | Potency, µM (highest dose often 30.7 µM), hits mostly inhibitors | 65 compounds, 60% hits
MG63 spheroid: reduced viability of MG-63 (6-TG R) 3D spheroids, orthogonal test. shares compounds with ATXN2 expr inh. MG-63 (6-TG R) 3D spheroid viability, PI/Hoechst imaging, 72 h. Potency, µM (series often up to 30.7 µM), usual class: inhibitors. 65 compounds, 50% hits. AID 1347140
RD spheroid: reduced viability of RD 3D spheroids, orthogonal test; shares compounds with ATXN2 expr inh; RD rhabdomyosarcoma 3D spheroid viability, PI/Hoechst imaging, 72 h; Potency, µM (top dose mostly 30.7 µM), most hits filed as inhibitors; 65 compounds, 50% hits
* = called active by the depositor; i = inactive; u = inconclusive; x = no result given; [ ] = another dose, or the depositor's remark. In the library only some 2.6% were active in any assay of this set; here they are far more common. Unless noted, the call rests on the fitted dose curve; in most records, active means well fitted curve in the direction sought with a large enough effect; inconclusive means small, poorly fitted or top-dose-only effect, or another doubt; inactive means no such curve, though single readings can be large; an effect the other way counts as inactive or inconclusive.

SMILES	TGFb SMAD3 inh	ATXN viability	uPA generation	HepG2 tox	Giardia killer	ATXN2 expr inh	others
COc1ccccc1NC(=O)Cn1c(=O)n(-c2cccc(Cl)c2)c(=O)c2sc3ccccc3c21	0%	i	x	3%	x	-2%
CCNC(=O)C1CCCN(C(=O)c2c(-c3ccccc3)noc2C)CC1 (stereo not given)	2%	u	x	6%	x	13%
Cc1cc(Br)ccc1S(=O)(=O)NCc1ccccc1	u	i	u	-3%	-12	x
COc1ccc(CCNC(=O)c2ccc3c(c2)N=C(C)c2cc(C)ccc2S3)cc1OC	u	u	x	-30%	x	u
COc1ccc(CCNC(=O)c2ccc3c(c2)N(Cc2cccc(Cl)c2)C(=O)CS3)cc1OC	0%	u	x	-17%	x	u
CCCCCCC[n+]1ccc(-c2cc[n+](CCCCCCC)cc2)cc1	-8%	i	-7%	-40%	-8	-16%
COc1cc2c(c(OC)c1OC)-c1ccc(C(=O)O)cc1[C@@H](NC(C)=O)CC2	3%	i	-1%	14%	26	0%
Cc1ccc(Cl)cc1N1CCN(C(=O)C2CCCN(S(=O)(=O)c3ccc(Br)s3)C2)CC1 (stereo not given)	u	i	x	4%	x	-5%
COc1cccc2c1C(=O)c1c(O)c3c(c(O)c1C2=O)C[C@@](O)(C(=O)CO)C[C@@H]3O[C@H]1C[C@H](N)[C@H](OC2CCCCO2)[C@H](C)O1 (stereo not given in full)	u	x	x	-14%	x	1.5µM*	SK-N-SH 3D tox=0.29µM*;SJGBM2 3D viab=0.72µM*;Daoy 3D tox=1.4µM*;TC32 3D caspase=1.4µM*;TC32 3D tox=1µM*;MG63 spheroid=u;RD spheroid=u
O=C(Nc1ccc(Br)cc1)c1ccc(F)c(S(=O)(=O)N2CCCc3ccccc32)c1	u	x	x	-20%	x	x
COc1ccc([C@H]2CC(=O)C=C(/C=C/Cc3ccccc3)C2)cc1	-18%	u	u	-17%	-14	u
CC(C)N(Cc1ccccc1)C(=O)CCS(=O)(=O)c1ccc2c(c1)oc(=O)n2C	-16%	i	-12%	-1%	-4	3%
O=C(CCN1CCN(CCO)CC1)N1c2ccccc2Sc2ccc(C(F)(F)F)cc21	-8%	i	-19%	-22%	23	-22%
O=c1cc(CSc2ccc(Cl)cc2)nc(-c2ccccn2)[nH]1	u	x	u	-10%	-18	x
O=C(CNC(=O)c1cccs1)NCC(=O)OCC(=O)c1ccc([N+](=O)[O-])cc1	7%	i	-2%	1%	5	0%[11.3 µM]
CCCCCCCSc1cc(OC)c(CCNC)cc1OC	u	u	8%	-95%	8	u
CCc1ccc(NC(=O)c2cnc3sc(N4CCCC4)nn3c2=O)cc1	u	x	x	-8%	x	x
Cc1ccc(S(=O)(=O)N(C)C[C@H]2Oc3cc(Br)ccc3S(=O)(=O)N([C@H](C)CO)C[C@H]2C)cc1	u	u	x	-22%	x	u
COc1cc([C@@H]2c3cc4c(cc3[C@H](O)[C@H]3COC(=O)[C@H]23)OCO4)cc(OC)c1OC	-37%	u	-61%	-4%	u	-4%	SK-N-SH 3D tox=0.023µM*;SJGBM2 3D viab=0.036µM*;Daoy 3D tox=u;TC32 3D caspase=0.057µM*;TC32 3D tox=0.057µM*;MG63 spheroid=u;RD spheroid=0.046µM*
C[C@@H]1C[C@@H]([C@H](O)CC2CC(=O)NC(=O)C2)C(=O)[C@@H](C)C1	1µM*	u	0.5µM*	-25%	-82*	1.3µM*	SK-N-SH 3D tox=u;SJGBM2 3D viab=1µM*;Daoy 3D tox=u;TC32 3D caspase=i;TC32 3D tox=u;MG63 spheroid=u;RD spheroid=u
CCN(C(=O)Cn1c(=O)oc2cc(S(=O)(=O)N3CCCC3)ccc21)c1cccc(C)c1	x	x	x	-26%	x	x
O=C(O)C(=O)c1cn(Cc2ccccc2)c2ccc(-c3ccc(OC(F)(F)F)cc3)cc12	x	x	x	x	x	-7%
CCOC(=O)c1c(-n2c(C)cc(/C=C3/C(=O)NC(=O)N(CC)C3=O)c2C)sc2c1CCCC2	-25%	i	1%	-17%	3	-24%
CCOC(=O)c1c(NC(=O)C(c2ccccc2)c2ccccc2)sc2c1C1CCN2CC1	u	i	-12%	-4%	2	u
CCCCC[C@@H]1CCCCC[C@H](O)C[C@@H](O)[C@@H](O)/C=C/C(=O)O1	x	i	x	x	x	0%
SMILES	TGFb SMAD3 inh	ATXN viability	uPA generation	HepG2 tox	Giardia killer	ATXN2 expr inh	others
CCOP(=O)(OCC)c1ccc2ccc3ccccc3c(=O)c2c1	-5%	i	6%	-52%	-20	-20%
CCOC(=O)N1CCC(NC(=O)c2ccc3c(c2)N(Cc2cccc(C)c2)C(=O)c2ccccc2S3(=O)=O)CC1	u	i	x	9%	x	-10%
CC(C)(N)Cc1ccccc1Cl	x	i	x	x	x	8%
Cc1cccc(OCC(=O)Nc2cc(-c3ccccc3F)nn2-c2ccccc2)c1	1%	u	x	-4%	x	-23%
C=CC[C@@H](CC(=O)N(CCO)Cc1ccccc1)C(=O)N[C@@H](COC(=O)[C@@H](CC=C)Cc1ccc(F)cc1)Cc1c[nH]c2ccccc12	u	u	-17%	-18%	9	-9%
CC(=CCCC1=CCC(C2=CC(=O)OC2O)OC1O)CCC1=C(C)CCCC1(C)C (stereo not given)	x	x	x	x	x	-6%
COc1cccc(N2CCN(C(=O)Cn3c(=O)oc4ccccc43)CC2)c1	-2%	i	-3%	-24%	19	-9%
C[C@H](N)C(=O)c1ccccc1	x	i	x	x	x	9%[116 µM]
O=C1CN=C(c2ccccc2)c2oc3ccc(Br)cc3c2N1	6%	u	-5%	-24%	-12	-11%
CN1Cc2cccnc2N(C)Cc2cc(Cl)ccc21	u	u	1%	-6%	-3	u
Cc1cccc(CN2CCCC(C(=O)Nc3ccc(-c4cscn4)cc3)C2)c1 (stereo not given)	-4%	i	u	-3%	9	-5%

Screening data from PubChem.
